Records with an inconclusive call do not appear. Unmarked numbers belong to inactive results. The call rests on the fitted dose curve.
Biological target: Peroxisome proliferator-activated receptor delta (Homo sapiens) (UniProt Q03181)
Experiment: qHTS assay for small molecule agonists of peroxisome proliferator-activated receptor delta signaling (AID 588534);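 further: 0% = DMSO basal wells and 100% = positive control agonist at 10 µM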
Conditions: HEK293T PPARdelta-UAS-bla, beta-lactamase ratio, 18 h; series mostly up to 76.7 µM; activation: at the top concentration
Summary of the method: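 Cell-based beta-lactamase reporter assay run in agonist mode: cells seeded and incubated 5 hrs at 37 C, compounds added and incubated 18 hrs at 37 C. CCF4 dye fluorescence read after 2 hrs at RT; EC50 and efficacy from Hill fits.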

Chain of Peroxisome proliferator-activated receptor delta (Homo sapiens) (Q03181 whole entry, looked up): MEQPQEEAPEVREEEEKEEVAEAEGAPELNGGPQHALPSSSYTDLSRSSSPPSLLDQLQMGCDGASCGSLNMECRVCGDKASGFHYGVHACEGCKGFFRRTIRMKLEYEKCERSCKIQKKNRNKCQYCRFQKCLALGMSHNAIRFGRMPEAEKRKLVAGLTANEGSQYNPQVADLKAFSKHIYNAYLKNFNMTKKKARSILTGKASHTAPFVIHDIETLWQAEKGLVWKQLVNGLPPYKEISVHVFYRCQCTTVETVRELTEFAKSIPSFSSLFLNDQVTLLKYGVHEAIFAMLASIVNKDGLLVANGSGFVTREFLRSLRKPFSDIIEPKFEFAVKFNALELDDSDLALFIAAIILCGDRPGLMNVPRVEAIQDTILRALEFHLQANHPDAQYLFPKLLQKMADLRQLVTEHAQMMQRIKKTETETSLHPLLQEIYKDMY

Row | SMILES | activation
1 | O=C(O)c1ccccc1C(=O)O | 0.141%
2 | Cc1cccc2sc(N)nc12 | 2.52%
3 | FC(F)(F)c1ccc(Cl)c(Cl)c1 | 1.12%
4 | CC(=O)OC(C)C | 1.51%
5 | CCCCCCCN | 9.57%
6 | CCCCOC(=O)c1ccccc1 | 0.106%
7 | Cc1cccc(C)c1 | 6.84%
8 | CCCCOCCOCCSC#N | -11.7%
9 | CC(C)CCCCOC(=O)c1ccccc1C(=O)OCCCCC(C)C | 1.05%

Reference: PubChem BioAssay (NCATS)
